PLCg1 inh: PLC-gamma1 (human) inhibition, primary screen; inhibition, % at 12.2 µM; purified PLC-gamma1, fluorogenic substrate, fluorescence; P19174; actives 0.84% (n = 370,000); AID 720700; in the data active means inhibition above about 9.5%
Target sequence (P19174 whole entry, looked up): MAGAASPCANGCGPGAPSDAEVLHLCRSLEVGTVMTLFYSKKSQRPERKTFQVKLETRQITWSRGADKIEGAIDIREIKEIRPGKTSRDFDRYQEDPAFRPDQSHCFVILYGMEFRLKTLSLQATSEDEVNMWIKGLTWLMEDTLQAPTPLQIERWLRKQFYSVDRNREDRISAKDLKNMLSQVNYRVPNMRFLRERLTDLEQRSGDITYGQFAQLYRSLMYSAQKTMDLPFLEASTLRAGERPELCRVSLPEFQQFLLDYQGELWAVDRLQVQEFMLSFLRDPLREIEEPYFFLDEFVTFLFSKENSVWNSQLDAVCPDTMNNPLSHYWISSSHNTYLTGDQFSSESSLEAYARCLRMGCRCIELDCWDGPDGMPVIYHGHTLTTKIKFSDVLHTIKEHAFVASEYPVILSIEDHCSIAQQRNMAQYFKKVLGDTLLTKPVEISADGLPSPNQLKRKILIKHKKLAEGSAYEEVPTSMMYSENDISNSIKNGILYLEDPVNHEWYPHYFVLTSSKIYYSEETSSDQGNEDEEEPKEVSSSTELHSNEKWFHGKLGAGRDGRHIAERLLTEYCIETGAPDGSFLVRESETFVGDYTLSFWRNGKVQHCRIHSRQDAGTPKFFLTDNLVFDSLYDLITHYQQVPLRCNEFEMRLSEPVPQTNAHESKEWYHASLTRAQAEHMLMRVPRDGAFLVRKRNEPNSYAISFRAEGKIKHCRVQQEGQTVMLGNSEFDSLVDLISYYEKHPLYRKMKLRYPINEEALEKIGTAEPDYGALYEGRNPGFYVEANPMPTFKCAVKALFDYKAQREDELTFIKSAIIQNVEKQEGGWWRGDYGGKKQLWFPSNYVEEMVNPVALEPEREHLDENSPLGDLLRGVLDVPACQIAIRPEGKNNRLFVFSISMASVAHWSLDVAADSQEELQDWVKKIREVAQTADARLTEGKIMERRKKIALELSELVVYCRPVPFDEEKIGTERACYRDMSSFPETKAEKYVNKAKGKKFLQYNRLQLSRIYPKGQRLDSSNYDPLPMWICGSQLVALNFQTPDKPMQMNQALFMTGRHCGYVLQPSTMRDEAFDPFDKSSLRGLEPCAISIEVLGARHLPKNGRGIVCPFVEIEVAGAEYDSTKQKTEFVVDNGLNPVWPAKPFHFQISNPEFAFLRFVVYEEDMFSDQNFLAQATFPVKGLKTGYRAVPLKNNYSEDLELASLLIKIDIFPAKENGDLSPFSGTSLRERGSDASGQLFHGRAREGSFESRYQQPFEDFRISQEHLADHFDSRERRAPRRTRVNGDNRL
ADAM10 inh: inhibitors of human ADAM10. O14672. recombinant ADAM10, EDANS/DABCYL FRET peptide cleavage, 3 h. inhibition, % at 7 µM. actives 0.62% (n = 370,000). AID 720582;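 active means inhibition above a per-campaign cutoff equal to the mean of compounds falling between control-based bounds plus 3 SD, cut at about 20% in these data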
PLCb3 inh: PLC-beta3 (human) inhibition, primary screen | AID 720704 | actives 0.18% (n = 370,000) | Purified PLC-beta3, fluorogenic substrate, fluorescence | inhibition, % at 12.2 µM
Rce1 inhib: yeast Ras-converting enzyme inhibition; calls only; Q03530; yeast membranes, quenched prenylated peptide cleavage fluorescence; actives 0.27% (n = 290,000);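 active means fall in fluorescence gain of 50% or more versus controls, with final raw signal at or below 3038400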
ADAM17 inh: ADAM17 inhibition, QFRET primary screen. inhibition, % at 6.95 µM. recombinant ADAM17, EDANS/DABCYL FRET peptide cleavage. actives 0.83% (n = 370,000);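 active means inhibition above the mean of compounds lying between control limits plus 3 SD, set per campaign, cut at about 8.5% in these data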
PLCgamma1 ctr: counter-screen for PLC-beta3 inhibitors: inhibitors of human PLC-gamma1; shares compounds with PLCg1 inh; purified PLC-gamma1, fluorogenic substrate, fluorescence; inhibition, % at 12.3 µM; actives 3.1% (n = 3,300); in the data active means inhibition above about 9.5%
PLCb3 confirm: confirmation of human PLC-beta3 inhibitors; shares compounds with PLCg1 inh; purified PLC-beta3, fluorogenic substrate fluorescence; inhibition, % at 12.3 µM; actives 1% (n = 3,300); AID 743261
Large screens that a line does not name were inactive (follow-up assays come after a bar, where shown). Only some compounds are listed: those with a hit (about 2.1% of all), similar ones and a draw of the others. Unless noted, no stated cut-off is given here; in the data, active means inhibition above about 11%; inactive means the rest.

COc1ccc(CNC(=O)CCn2c(C)csc2=O)cc1	PLCg1 inh 11.5 (no result: Rce1 inhib) | PLCgamma1 ctr inactive | PLCb3 confirm inactive
O=C(Nc1ccc2c(c1)OCO2)c1cnn2c1NC(c1ccco1)CC2C(F)(F)F (stereo unspecified)	PLCg1 inh 10 | PLCgamma1 ctr inactive | PLCb3 confirm inactive
OC1OC2COC(c3ccccc3)OC2C(O)C1O (stereo unspecified)	PLCb3 inh 11 (no result: Rce1 inhib) | PLCgamma1 ctr inactive | PLCb3 confirm inactive
COC(=O)c1ccc(NC(=O)CCCN2C(=O)NC(C)(C)C2=O)cc1	none (no result: Rce1 inhib)
CCN(CC)CCN(C(=O)c1ccc(S(=O)(=O)N2CCCCC2)cc1)c1nc2cc3c(cc2s1)OCO3	none (no result: PLCg1 inh, ADAM10 inh, PLCb3 inh, ADAM17 inh)
O=C(Nc1ccccc1N1CCCCC1)c1ccc(-c2cccc(Cl)c2)o1	PLCg1 inh 13 | PLCgamma1 ctr inactive | PLCb3 confirm inactive
CCN(C[C@H]1N[C@@](C)(C(=O)OC)[C@H]2C(=O)N(Cc3ccccc3)C(=O)[C@@H]12)S(=O)(=O)c1ccc(F)cc1	none (no result: Rce1 inhib)
COCc1[nH]nc2c1C(c1ccccc1)NC2=O (stereo unspecified)	none (no result: Rce1 inhib)
CC(C)(C)N1C(=O)[C@H]2[C@@H](c3ccc(Br)cc3)N3C(=O)N(c4cccc(Cl)c4)C(=O)[C@@]3(Cc3ccccc3)[C@H]2C1=O	PLCg1 inh 10 | PLCgamma1 ctr inactive | PLCb3 confirm inactive
CC(N)(C(=O)O)c1cccc(OCc2cccc(Cl)c2)c1 (stereo unspecified)	PLCg1 inh 10.7 | PLCgamma1 ctr inactive | PLCb3 confirm inactive
C#CCNC(=O)C[C@H]1C[C@@]2(C(=O)OC)C(=C[C@H](C(C)C)O[C@@H]2C2CC2)N(CCCCCCCC)C1=O	none (no result: Rce1 inhib)
CN(CCOc1ccc(Cl)cc1)C(=O)CNS(=O)(=O)c1ccc(N(C)C)c([N+](=O)[O-])c1	none (no result: Rce1 inhib)
CCCCN(C=O)c1c(CC)nc2ccc(C(=O)NCCCN3CCCC3=O)cn12	none (no result: Rce1 inhib)
COc1cccc(CN(C)C(=O)COc2cccc3c2OC(C)(C)C3)c1OC	PLCg1 inh 13.0, PLCb3 inh 12.6 (no result: Rce1 inhib) | PLCgamma1 ctr inactive | PLCb3 confirm inactive
CC1(C(=O)NS(=O)(=O)c2cccc(Cl)c2)CCN1C(=O)C1CCCCC1 (stereo unspecified)	none (no result: Rce1 inhib)
COc1cccc(CC(=O)N2CCN(S(=O)(=O)c3ccc(Br)cc3)CC2)c1	PLCg1 inh 12 | PLCgamma1 ctr inactive | PLCb3 confirm inactive
CCOC(=O)c1ccc(N2C(=O)c3n[nH]c(C)c3C2c2ccc(OC)cc2)cc1 (stereo unspecified)	none
CCCn1c(SCC(=O)NCC)nc2sc3c(c2c1=O)CCC3	PLCg1 inh 9.6 | PLCgamma1 ctr inactive | PLCb3 confirm inactive
Cc1nc2ccccn2c1C(=O)NCc1ccc2c(c1)OCO2	PLCg1 inh 10 | PLCgamma1 ctr inactive | PLCb3 confirm inactive
COc1ccc(-n2c(=S)[nH]c3cc(C(=O)N(C)Cc4ccccc4)ccc3c2=O)cc1	PLCg1 inh 11.9 (no result: Rce1 inhib) | PLCgamma1 ctr inactive | PLCb3 confirm inactive
O=C(COc1ccc(F)cc1)N(Cc1ccc(Cl)cc1)C1CCS(=O)(=O)C1 (stereo unspecified)	none
COc1ccc(C(C)=O)c(OCC(=O)NCCC2=CCCCC2)c1	none (no result: Rce1 inhib)
O=C(c1ccccc1)N1CCN(C(=O)c2ccc(OC(F)(F)F)cc2)CC1	PLCb3 inh 12 | PLCgamma1 ctr inactive | PLCb3 confirm inactive
O=C(c1cccc(S(=O)(=O)N2CCOCC2)c1)N(CCO)Cc1ccccc1	PLCg1 inh 10.2 | PLCgamma1 ctr inactive | PLCb3 confirm inactive
CCOC(=O)[C@]12CCCC=C1N(CCc1ccc(OC)c(OC)c1)C(=O)[C@H](CC(=O)N1CCCC1)C2	PLCg1 inh 11.7 (no result: Rce1 inhib) | PLCgamma1 ctr inactive | PLCb3 confirm inactive
CCN(c1ccccc1)S(=O)(=O)c1ccc(Cl)c(C(=O)NCC2CCCO2)c1 (stereo unspecified)	PLCg1 inh 12.5 | PLCgamma1 ctr inactive | PLCb3 confirm inactive
C[C@@H]1CCC[C@@]2(O[C@@H](CCO)C[C@H](O)[C@H]2O)O1	PLCg1 inh 11.9 | PLCgamma1 ctr inactive | PLCb3 confirm inactive
CN(C)C(=O)CSc1nnc(CCN)o1	PLCg1 inh 12.9 | PLCgamma1 ctr inactive | PLCb3 confirm inactive
CCOP(=O)(OCC)C(Nc1cccc(C(F)(F)F)c1)c1ccc(Br)cc1 (stereo unspecified)	PLCb3 inh 12 | PLCgamma1 ctr inactive | PLCb3 confirm inactive
COc1cc(Cl)cc(C(c2c(C(=O)O)[nH]c3ccccc23)c2c(C(=O)O)[nH]c3ccccc23)c1O	PLCg1 inh 10.7 | PLCgamma1 ctr inactive | PLCb3 confirm inactive
COc1ccc(CCN2C(=S)N(C)C(=O)C2CC(=O)Nc2ccc(OC)cc2)cc1 (stereo unspecified)	none
O=C(COC(=O)c1ccccn1)Nc1ccc(S(=O)(=O)N2CCOCC2)cc1	none
NC(N)=NC(N)=Nc1ccc2ccccc2c1	none
C[C@H](NC(=O)c1nc[nH]c1C(=O)N[C@@H](C)C(=O)OCc1ccccc1)C(=O)OCc1ccccc1	none
N#C/C(=C\c1ccc(Cl)cc1)C(=O)Nc1cccnc1	none
Nc1cc(Nc2ccccc2)c2nonc2c1[N+](=O)[O-]	PLCg1 inh 11 | PLCgamma1 ctr inactive | PLCb3 confirm inactive
Cc1ccc(S(=O)(=O)N2CCC(C(=O)NCCN3CCOCC3)CC2)cc1C	none
CCC(C)(C(=O)NC1CCCC1)N(Cc1cccs1)C(=O)c1ccccn1 (stereo unspecified)	PLCg1 inh 10 | PLCgamma1 ctr inactive | PLCb3 confirm inactive
Fc1cc(F)cc(NC(=S)NN2CCOCC2)c1	PLCg1 inh 11.1 | PLCgamma1 ctr inactive | PLCb3 confirm inactive
CCOC(=O)c1c(C2COc3ccccc3O2)csc1NC(=O)c1ccccc1 (stereo unspecified)	PLCg1 inh 11.8, Rce1 inhib active | PLCgamma1 ctr inactive | PLCb3 confirm inactive
Cc1cc(Cl)c2oc(C(=O)N3CCOCC3)c(C)c2c1	none (no result: Rce1 inhib)
CC(C)NC(=O)CC(c1ccccc1)c1cc(Br)ccc1O (stereo unspecified)	none (no result: PLCg1 inh, ADAM10 inh, PLCb3 inh, ADAM17 inh)
Cc1ccc(-n2nnnc2-c2cnc(-c3cccnc3)nc2C(F)(F)F)cc1	PLCg1 inh 10 | PLCgamma1 ctr inactive | PLCb3 confirm inactive
Cc1cc(NC(=O)Cn2nc(C)c([N+](=O)[O-])c2C)no1	none
Cc1cc(=O)n(C)c(=O)n1CCCCCN1CCCC1	PLCg1 inh 11 | PLCgamma1 ctr inactive | PLCb3 confirm inactive
COc1ccc(-n2c(N)c(Br)c(=O)[nH]c2=O)cc1	PLCg1 inh 11 | PLCgamma1 ctr inactive | PLCb3 confirm inactive
CN(C)S(=O)(=O)c1ccc(C(=O)NCCSc2ccc(Br)cc2)cc1	PLCg1 inh 10.4 | PLCgamma1 ctr inactive | PLCb3 confirm inactive
COc1ccc(C2C(C(=O)NCCCN3CCOCC3)c3ccccc3C(=O)N2c2ccc(OC)cc2)cc1 (stereo unspecified)	PLCb3 inh 11.5 | PLCgamma1 ctr inactive | PLCb3 confirm inactive
CN(C)c1ccc(-c2csc(C(O)c3cccc(Cl)c3)n2)cc1 (stereo unspecified)	none (no result: Rce1 inhib)
